Results as given in PubChem BioAssay AID720575 (National Center for Advancing Translational Sciences (NCATS), 2013).
Some of the results follow. Inconclusive results are not listed. Active and inactive are the calls of the source. Calls follow the shape of the dose curve; as a rule, active = well fitted inhibition curve with a large enough effect; inconclusive = small, poorly fitted or top-dose-only effect; inactive = no such curve, though single readings can be large or run the other way.

experiment: qHTS Assay for Inhibitors of Hepatitis C Virus (HCV): Confirmation Assay for Cherry-picked Compounds; conditions: HCVcc-Cre infectious virus cell assay, luciferase, inhibition
From the text: Hepatitis C virus (HCV) infects about 200 million people in the world. Many infected people progress to chronic liver disease including cirrhosis with a risk of developing liver cancer. To date, there is no effective vaccine for hepatitis C. Current therapy based on interferon is only effective in about half of the patients and is associated with significant adverse effects. The fraction of people with HCV who can complete a successful treatment is estimated to be no more than 10 percent. Recent development of direct-acting antivirals against HCV, such as protease and polymerase inhibitors, is promising but still requires combination with peginterferon and ribavirin for maximal efficacy. In addition, these agents are associated with high rate of resistance and many have significant side effects. Due to the lack of a culture system for infectious HCV, the search for new HCV drugs has been greatly hampered. […] High-throughput screening (HTS) with an infectious HCV system would cover the complete spectrum of potentially druggable targets in all stages of HCV lifecycle, and would have more biological relevance than other cell-based assays. Moreover, targeting several key processes in the viral life cycle may not only increase antiviral efficacy; more importantly, it may also reduce the capacity of the virus to develop resistance to the compound.
The goal of this project is to identify novel HCV inhibitors as new therapies for hepatitis C, using a highly sensitive and specific assay platform based on a HCV infectious cell culture system established in the laboratory and adapted for high-throughput HCV drug screen. The data herein is the result of the confirmation assay against the cherry picked compounds. Decrease in the confirmatory assay signal, indicative of the HCV inhibition is the desired outcome for this assay.
NIH Chemical Genomics Center [NCGC]
NIH Molecular Libraries Probe Centers Network [MLPCN]
Assay Submitter (PI): Jake Liang, NIDDK
Cells were plated in a 1536-wel tissue culture grade plates at a final concentration of 1,000 cells/well (3 uL volume). The assay plate was culture for 4 h. Then 23 nL of compounds from the library collection was added to each well followed by 2.5 µL of HCVcc-Cre virus (~ 0.5 moi). The plates were further cultured for 44 hr at 37C. A volume of 4.5 uL luciferase substrates was added to each well and the plates were incubated at room temperature for 15 min. The luciferase activity was read for 15 sec using the PerkinElmenr ViewLux plate reader.
Also: nearly all actives have a fitted effect of over 80% in size.

Potency, active:
COc1ccc(C(C(=O)NC2CCCCC2)N(C(=O)CCl)c2ccccc2Cl)cc1 (stereo unspecified) 3.15 µM, N#C/C(=C1\CCCN1)c1nc(-c2ccccc2)cs1 14.1 µM, CCCc1nc2ccccc2c(C(=O)OCc2nnc(-c3cc(OC)c(OC)c(OC)c3)o2)c1CC 14.1 µM, Cc1ccc(C)c(NC(=S)NNC(=S)Nc2ccc(C(C)C)cc2)c1 22.3 µM, Cc1cc(-c2cccs2)nc(-n2cccc2)n1 9.95 µM, CN(C)c1nc(N)nc(CSc2nnnn2-c2cccc3ccccc23)n1 5.6 µM, Cc1c(-c2cccc(Cl)c2)nc2ccccc2c1C(=O)OCC(=O)N(C)C1CCS(=O)(=O)C1 (stereo unspecified) 14.1 µM, Cc1ccc(C)c(N2CCN(C(=O)CCCCCn3c(=S)[nH]c4ccc(N5CCOCC5)cc4c3=O)CC2)c1 2.8 µM, CCCOc1ccc(C(=O)C(CCC(CNCC)C(=O)c2ccc(OCCC)cc2)CNCC)cc1 (stereo unspecified) 7.05 µM, COc1ccc(OCCNC(=O)c2cc(C3CC3)nc3c2cnn3C(C)C)cc1 0.353 µM, COc1ccc(Cl)cc1NC(=O)c1oc(C)nc1C 12.5 µM, CC(C)(C)c1ccc(Oc2ccc(N)cc2)cc1 2.8 µM, CCC(C(=O)OCC(=O)Nc1ccc(C(=O)Nc2ccc(OC)cc2)cc1)c1ccccc1 (stereo unspecified) 8.87 µM, CC(C)(C)Nc1nc(-c2ccccn2)nc2ccccc12 1.99 µM, COCCCn1c(SCc2cccc(OC)c2)nc2cc(OC)c(OC)cc2c1=N 14.1 µM, COc1ccc(NC(=O)c2sc(N3CCOCC3)nc2-c2ccccc2)c(OC)c1 14.1 µM
